From PubChem BioAssay
Most compounds without a hit are left out; they make up all but 7.3% or so of the library.
FLuc modulator – counter-screen for miR-21 project: firefly luciferase inhibitors or activators | P08659 | purified FLuc, Km substrates, luminescence inhibition | Potency, µM (highest dose often 57.5 µM), inactives show at the top dose activity change, negative = inhibition, hits mostly inhibitors | 360,000 compounds, 6.9% hits;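 further: plate controls were vehicle for no effect and reference inhibitor for full effect; nearly all actives have a fitted effect of over 55% in size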
Target sequence (P08659 whole entry, looked up): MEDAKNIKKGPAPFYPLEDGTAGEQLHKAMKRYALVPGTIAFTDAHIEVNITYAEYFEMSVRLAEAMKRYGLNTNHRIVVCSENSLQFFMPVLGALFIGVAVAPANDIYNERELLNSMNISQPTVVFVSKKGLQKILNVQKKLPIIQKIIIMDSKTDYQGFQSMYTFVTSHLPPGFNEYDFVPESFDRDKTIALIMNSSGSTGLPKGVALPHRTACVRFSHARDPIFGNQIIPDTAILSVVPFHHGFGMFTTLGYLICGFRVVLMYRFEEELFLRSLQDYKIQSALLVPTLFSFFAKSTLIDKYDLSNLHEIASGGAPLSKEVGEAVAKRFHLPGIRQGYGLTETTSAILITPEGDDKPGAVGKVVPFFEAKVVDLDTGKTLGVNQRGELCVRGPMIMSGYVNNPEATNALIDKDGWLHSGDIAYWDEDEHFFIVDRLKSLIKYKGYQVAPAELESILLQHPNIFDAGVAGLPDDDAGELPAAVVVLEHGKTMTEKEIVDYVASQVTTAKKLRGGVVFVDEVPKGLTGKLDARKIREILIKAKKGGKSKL
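Biochemical qHTS of compounds, final roughly 60 µM downward over six points, against 10 nM purified firefly luciferase using Km concentrations of substrates (10 uM D-luciferin, 10 uM ATP) in Tris acetate pH 7.5 buffer; luminescence output.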
SMN2 splice enh – increases expression of the SMN2 splice variant; HEK293 SMN2-luciferase splicing reporter, luminescence, 30-36 h; Potency, µM (highest dose often 46.1 µM), for the others: at the top dose activity change, positive = activation, usual class: activators; 210,000 compounds, 2.8% hits; further: % of control where 0% means no effect; nearly all actives have a fitted effect of over 55% in size
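HEK293 cells carry an SMN2 […]–luciferase reporter in which exon 7 inclusion puts luciferase in frame. Cells were plated 10-12 h before compound addition, then incubated 30-36 h at 37C. ONE-Glo luminescence was read; sodium butyrate at 4.5 mM final served as control.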
Rab9 prom act – Rab9 promoter activation; Huh7 Rab9 promoter-luciferase reporter, luminescence, 24 h; Potency, µM (titrated, usually from 9.22 µM), inactives show at the top dose activation, negative = inhibition, most hits filed as activators; 320,000 compounds, 2.8% hits; AID 485297; further: % of control where 0% means no effect; nearly all actives have a fitted effect of over 60% in size
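Stable Rab9-luc Huh7, 1500 cells/well, 2 h settle; cmpd in DMSO, 24 h, 37 °C/5% CO2; luciferase reagent 10 min RT; luminescence.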
Luc counter – Kinase-Glo luciferase inhibition (counter-screen); AID 1379; Q27757; Kinase-Glo luciferase, ATP luminescence, 8 min; Potency, µM (doses to about 38.3 µM), for inactives: top-dose activity change, negative = inhibition, most hits filed as inhibitors; 200,000 compounds, 0.28% hits; further: on the % scale 0 is the no-effect control and ±100 the full control effect; nearly all actives have a fitted effect of over 60% in size
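Compounds were added to a substrate mix at pH 7.2 (50 mM imidazole, 10 uM ATP, within the enzyme's linear range), followed by Kinase-Glo detection reagent; luminescence was measured after 8 minutes at ambient temperature.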
NPC1 promoter act – activators of NPC1 promoter. Huh7 NPC1 promoter luciferase reporter, 24 h. Potency, µM (doses to about 9.22 µM), without a hit: top-dose activation, usual class: activators. 320,000 compounds, 2.4% hits. AID 485313; further: % of control where 0% means no effect; nearly all actives have a fitted effect of over 60% in size
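Luminescence from an NPC1 promoter-driven luciferase reporter in stably transfected Huh7 cells was measured after 24 h compound treatment at 37 °C, followed by 10 min ambient incubation with luciferase detection reagent.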
ELG1 genotoxic – inducers of genotoxicity in HEK293T ELG1-luciferase cells. 330,000 compounds, 1.3% hits. HEK293T ELG1-luciferase reporter, luminescence, 16 h. Potency, µM (titrated, usually from 46 µM), inactives show at the top dose activity change, positive = activation, most hits filed as activators; further: % of control where 0% means no effect; nearly all actives have a fitted effect of over 60% in size
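DMSO vehicle served as control against compound-treated ELG1-luciferase HEK293T cells; exposure lasted 16 hr at 37 °C and 5% CO2, followed by ONE-Glo luminescence detection after 30 min.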
The depositor's hits bear a star; ? = inconclusive; nt = no result shown; [ ] = another dose, or the depositor's remark. The call rests on the fitted dose curve; in most records, active means well fitted curve in the direction sought with a large enough effect; inconclusive means small, poorly fitted or top-dose-only effect, or another doubt; inactive means no such curve, though single readings can be large; an effect the other way counts as inactive or inconclusive. Potency means the concentration at half of the fitted maximal effect.

SMILES	FLuc modulator	SMN2 splice enh	Rab9 prom act	Luc counter	NPC1 promoter act	ELG1 genotoxic
CCOc1cc(/C=N/NC(=O)Nc2ccccc2)ccc1O	9.5µM*	nt	?	-4%	14%	?
CN1CCN(C(=O)/C=C/c2ccc3c(c2)OCO3)CC1	-4%	1%	13%	-2%	1%	3%
COc1ccc(O)c(C(=O)c2cc(SCC(=O)O)c3nc4sc5c(c4c(=O)n3c2)CCCC5)c1	6.7µM*	nt	-3%	nt	2%	4%
Cc1ccccc1/C(N)=N/OC(=O)c1ccc(F)cc1	1.3µM*	-3%	?	?	?	?
O=c1/c(=C/c2ccccn2)sc2nc3ccccc3n12	0.13µM*	13µM*	?	13µM*	?	0.82µM*
COc1ccc(C)cc1NC(=O)c1cc(S(=O)(=O)NC2CCCCCC2)ccc1F	-4%	nt	nt	nt	nt	nt
Cc1nc(C)c(C(=O)Nc2nc3c(C)cccc3s2)o1	?	nt	2%	nt	0%	0%
O=C(Cn1cnc2c(cnn2-c2ccccc2)c1=O)OCc1ccccc1	11µM*	8%	4µM*	-1%	23%	7%
Cc1cc(NC(=O)c2cc(-c3ccc(OC(C)C)cc3)nc3ccccc23)no1	3µM*	nt	19%	nt	19%	6%
CN(c1ccc(O)cc1)c1nc(-c2ccccc2)cs1	?	?	?	0%	2.2µM*	?
Cc1ccc(NC(=O)CC(=O)Nc2ccc(C)cc2C)c(C)c1	1%	nt	-6%	nt	1%	1%
O=C(N/N=C/c1cccc(F)c1)c1cc(-c2ccco2)nc2ccccc12	0.54µM*	?	6%	-1%	1%	8%
COc1cccc(-c2nc3ccccc3c(=O)o2)c1	4.8µM*	-13%	9%	-21%	12%	?
CN=Cc1sc2ccccc2c1O	-18%	-11%	4%	-3%	1%	1%
Nc1ccc(C(=O)Oc2ccc([N+](=O)[O-])cc2)cc1	3.4µM*	nt	14%	nt	5%	?
Cc1cc(-c2ccc(Cl)cc2)c2cnn(C(C)C)c2n1	?	nt	1%	nt	3%	-3%
CC1(C)CC(=O)c2cnc(NC3CC3)nc2C1	3%	-5%	0%	2%	-3%	0%
Cc1cc(C)cc(NC2=C(N)C(=O)c3ccccc3C2=O)c1	15µM*	nt	?	nt	?	?
CN(C)c1ccc(N/C=C/C(=O)c2ccco2)cc1	0.27µM*	nt	2.8µM*	3.5µM*	3.5µM*	?
CCN1CCOC(=O)C1CC(=O)Nc1ccc(Br)cc1 (configuration not stated)	0%	4%	nt	nt	nt	nt
CCOc1ccc(NS(=O)(=O)c2ccc3[nH]cc(C(=O)N(CC)CC)c(=O)c3c2)cc1	2.7µM*	3.5µM*	0.4µM*	0%	0.45µM*	?
O=C(O)c1ccccc1NS(=O)(=O)c1ccc2ccccc2c1	15µM*	nt	8%	nt	1%	12%
COC(=O)C(Sc1nc(C)cc(C)c1C#N)c1ccccc1 (configuration not stated)	2%	?	0%	2%	-3%	2%
Cc1ccsc1CN(C(=O)c1ccc(OCC(C)C)cc1)C1CCS(=O)(=O)C1 (configuration not stated)	2%	-44%	nt	nt	nt	nt
CCc1noc(C)c1C(=O)OCC(=O)c1ccc(NC(C)=O)cc1F	nt	nt	nt	nt	nt	2%
COc1ccc(-c2c3c(=O)n(C)c(=O)n(C)c3c3c(-c4ccccc4)nc4ccccc4n23)cc1	-3%	-9%	nt	nt	nt	nt
Cc1nn(-c2ccccc2)c(C)c1/C=N/NC(=O)c1cnccn1	?	nt	9%	nt	12%	7%
CCOC(=O)c1ccc(-c2nnc(-c3ccc(Cl)cc3Cl)o2)cc1	3%	3.5µM*	0.5µM*	3%	0.63µM*	16%
O=C(OCC(F)(F)F)c1cccc(COc2ccc3ccccc3c2)c1	3.4µM*	0.45µM*	?	-2%	1µM*	?
COc1ccc(NC(=O)Nc2nnc(C)s2)cc1	17µM*	21%	nt	nt	nt	nt
